Experimental data: PubChem BioAssay AID1159580 (chemical genetic matrix, 2015)
Where “and” joins values, the source holds several entries; their conditions need not be identical. Equal entries are not always repeated. Screen size: about 5,500 compounds; about 2,000 (36%) were called active. Another 18% or so got no clear call; they are omitted. Cut-off read from the data, not from the text of the source: active = normalized growth mostly below about 0.91 (no sharp cut-off); inconclusive = no clear call, values can overlap the other calls; inactive = mostly above about 0.92. This is one part of the list.

Experiment: chemical genetic growth profiling, strain panel (AID 1159580);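 note: tested at 20 µM; growth read once vehicle control cultures reached saturation at 30 °C; 1 = growth at the plate median or of vehicle wells; lower values mean less growth of the strain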
Conditions: S. cerevisiae deletion strains, growth OD

Measured: normalized growth

CC1CC[C@]2(NC1)O[C@H]1CC3C4CC[C@H]5C[C@@H](O)CC[C@]5(C)C4CC[C@]3(C)[C@H]1[C@@H]2C (stereo not given in full)
active: locus YAL021C, strain ccr4, active compounds read low 0.173 | locus YAL026C, strain drs2, active compounds read low 0.0682 | locus YAL030W, strain snc1, active compounds read low 0.0859 | locus YBL061C, strain skt5, active compounds read low 0.109 | locus YBR009C, strain hhf1, active compounds read low 0.0771 | locus YBR021W, strain FUR4, active compounds read low 0.272 | locus YBR023C, strain chs3, active compounds read low 0.102 | locus YBR171W, strain sec66, active compounds read low 0.159 | locus YBR229C, strain ROT2, active compounds read low 0.107 | locus YBR231C, strain swc5, active compounds read low 0.167 | locus YBR279W, strain paf1, active compounds read low 0.143 | locus YCL011C, strain gbp2, active compounds read low 0.0814 | locus YCL016C, strain dcc1, active compounds read low 0.103 | locus YCL029C, strain bik1, active compounds read low 0.0809 | locus YCL061C, strain MRC1, active compounds read low 0.103 | locus YCL069W, strain vba3, active compounds read low 0.0775 | locus YCR088W, strain abp1, active compounds read low 0.111 | locus YDL005C, strain med2, active compounds read low 0.104 | locus YDL035C, strain GPR1, active compounds read low 0.0845 | locus YDL040C, strain nat1, active compounds read low 0.164 | locus YDL074C, strain BRE1, active compounds read low 0.148 | locus YDL101C, strain DUN1, active compounds read low 0.0938 | locus YDL185W, strain tfp1, active compounds read low 0.0599 | locus YDL192W, strain arf1, active compounds read low 0.0839 | locus YDR001C, strain nth1, active compounds read low 0.108 | locus YDR069C, strain doa4, active compounds read low 0.386 | locus YDR101C, strain arx1, active compounds read low 0.104 | locus YDR137W, strain rgp1, active compounds read low 0.534 | locus YDR159W, strain sac3, active compounds read low 0.11 | locus YDR162C, strain NBP2, active compounds read low 0.0587 | locus YDR195W, strain ref2 0.225 | locus YDR297W, strain sur2, active compounds read low 0.102 | locus YDR318W, strain mcm21, active compounds read low 0.0797 | locus YDR334W, strain swr1, active compounds read low 0.0978 | locus YDR335W, strain msn5, active compounds read low 0.101 | locus YDR388W, active compounds read low 0.0652 | locus YDR392W, strain spt3, active compounds read low 0.0848 | locus YDR502C, strain sam2, active compounds read low 0.0839 | locus YEL003W, strain gim4, active compounds read low 0.0733 | locus YEL037C, strain rad23, active compounds read low 0.197 | locus YEL061C, strain CIN8 (second series), active compounds read low 0.0698 | locus YER015W, strain faa2, active compounds read low 0.118 | locus YER016W, strain bim1, active compounds read low 0.102 | locus YER110C, active compounds read low 0.135 | locus YER111C, strain swi4, active compounds read low 0.0988 | locus YER155C, strain BEM2 (second series), active compounds read low 0.113 | locus YER155C, strain BEM2, active compounds read low 0.0788 | locus YER167W, strain BCK2, active compounds read low 0.0623 | locus YFR010W, strain ubp6, active compounds read low 0.375 | locus YGL078C, strain dbp3, active compounds read low 0.124 | locus YGL086W, strain mad1, active compounds read low 0.073 | locus YGL167C, strain pmr1, active compounds read low 0.319 | locus YGL173C, strain kem1, active compounds read low 0.442 | locus YGL227W, strain vid30, active compounds read low 0.0819 | locus YGL240W, strain doc1, active compounds read low 0.257 | locus YGL248W, strain PDE1, active compounds read low 0.0587 | locus YGL253W, strain hxk2, active compounds read low 0.0659 | locus YGR135W, strain pre9, active compounds read low 0.0764 | locus YGR229C, strain SMI1, active compounds read low 0.0768 | locus YGR252W, strain gcn5, active compounds read low 0.211 | locus YHR013C, strain ard1, active compounds read low 0.136 | locus YHR027C, strain rpn1, active compounds read low 0.324 | locus YHR030C, strain SLT2, active compounds read low 0.142 | locus YHR079C, strain IRE1 (second series), active compounds read low 0.0949 | locus YHR079C, strain IRE1, active compounds read low 0.54 | locus YHR094C, strain hxt1, active compounds read low 0.0761 | locus YHR129C, strain ARP1, active compounds read low 0.0658 | locus YHR142W, strain chs7, active compounds read low 0.0852 | locus YHR200W, strain rpn10, active compounds read low 0.103 | locus YIL066C, strain RNR3, active compounds read low 0.0618 | locus YIL073C, strain SPO22, active compounds read low 0.125 | locus YIL125W, strain kgd1, active compounds read low 0.102 | locus YIR030C, strain dcg1, active compounds read low 0.0851 | locus YJL092W, strain hpr5, active compounds read low 0.0924 | locus YJL095W, strain BCK1 (second series), active compounds read low 0.0627 | locus YJL095W, strain BCK1, active compounds read low 0.0635 and 0.17 | locus YJL115W, strain asf1, active compounds read low 0.113 | locus YJL129C, strain trk1, active compounds read low 0.102 | locus YJL134W, strain LCB3, active compounds read low 0.0651 | locus YJL154C, strain vps35, active compounds read low 0.156 | locus YJL164C, strain tpk1, active compounds read low 0.0795 | locus YJL166W, strain qcr8, active compounds read low 0.0744 | locus YJL168C, strain set2, active compounds read low 0.0986 | locus YJL187C, strain SWE1 (second series), active compounds read low 0.0801 | locus YJR043C, strain POL32, active compounds read low 0.0984
